In the library only some 3.5% were active in any assay of this set; here they are far more common.
FBW7 act = FBW7 E3 ligase activators, primary screen, biochemical, AlphaScreen, human. F-box/WD repeat-containing protein 7 (Homo sapiens), Q969H0. AlphaScreen FBW7–phospho-cyclin E peptide binding, activator screen. normalized activity (activation), % at 26.1 µM. actives 0.13% (n = 650,000); in the data active means normalized activity above about 1.9%;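 further: purified mutant Fbw7 with reduced substrate affinity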
TEAD-YAP inh = TEAD-YAP interaction inhibition, primary screen, TEAD-YAP interaction inhibitor project, luminescence, HEK-TIYL cells | TEAD-Gal4/YAP UAS-luciferase luminescence | inhibition, % at 9.12 µM | actives 1.4% (n = 640,000) | AID 1259422, 2018; in the data active means inhibition above about 32%;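 further: 0% = median of test compound wells and 100% = reference inhibitor wells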
MITF primary = MITF inhibitors, primary screen, biochemical, AlphaScreen, human; AlphaScreen MITF homodimerization, bead proximity signal; inhibition, % at 2.6 µM; actives 0.91% (n = 650,000); AID 1259374, 2018; in the data active means inhibition above about 50%;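 further: 0% = vehicle wells with protein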
GPR151 ag = activators of human GPR151, primary screen, cell-based, PathHunter beta-arrestin, luminescence | activation, % at 11.2 µM | PathHunter beta-arrestin GPR151 cells | G-protein coupled receptor 151 (Homo sapiens), Q8TDV0 | actives 1% (n = 650,000) | AID 1508602, 2020; in the data active means activation above about 4.9%;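 further: 0% = median of compound wells and 100% = cells with positive control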
GPR151 confirm = GPR151 activators, triplicate retest, confirmation, cell-based, PathHunter beta-arrestin, luminescence | 6,700 tested, under 10 active | shares compounds with GPR151 ag | activation, % at 11.2 µM | AID 1508609, 2020 | GPR151 PathHunter beta-arrestin cells, 90 min; % of EA-reagent control over plate median;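 active means mean percent activation across replicates above the confirmation screen cutoff of 4.91%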
GPR119 counter = GPR119 activators in beta-arrestin cells, counter-screen for GPR151 activator project, cell-based, PathHunter beta-arrestin, luminescence, triplicate | shares compounds with GPR151 ag | 90 min; 0 = compound-well median, 100 = enzyme-acceptor control | activation, % at 11.2 µM | actives 0.3% (n = 6,700) | AID 1508611, 2020;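 active means mean percent activation in the counterscreen above 29.09%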;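 further: counterscreen on off-target GPR119 to flag nonselective hits from the GPR151 activator screen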
* = called active by the depositor; · = no result shown.

SMILES	FBW7 act	TEAD-YAP inh	MITF primary	GPR151 ag	GPR151 confirm	GPR119 counter
COC(=O)C1=C(O)/C(=C\c2cc(C)n(-c3cc(Cl)ccc3C)c2C)N=C1C	0	0	-12	0	·	·
CCn1c(SCC(=O)N/N=C(/C)c2ccc(OC)cc2)nc2ccccc21	0	13	20	6.8*	-1	-4
CC(=O)N1c2ccccc2NC2=C(C(=O)CC(c3ccc(Cl)cc3)C2)C1c1ccc(F)cc1 (stereo unspecified)	0	8	2	0	·	·
CCN(CC)c1cc(Nc2ccc(NC(C)=O)cc2)c([N+](=O)[O-])c2nonc12	0	7	6	2	·	·
O=C1Nc2ccccc2Oc2cc([N+](=O)[O-])cc(Oc3ccc(Br)cc3)c21	0	4	5	11*	1	1
Cc1ccc(C2Nn3c(C)nnc3SC2C(=O)N2CCCCCC2)cc1 (stereo unspecified)	1	-8	10	6.4*	0	7
O=C(CCN1C(=O)S/C(=C\c2ccc(Cl)cc2)C1=O)Nc1ccc(C(=O)O)cc1	0	1	16	6.9*	0	-7
CCOCCCNc1nc2ccccc2n2c(C)nnc12	0	-1	16	0	·	·
Cc1cccc(C(=O)N2CCN(c3ncccn3)CC2)c1	1	4	12	-1	·	·
O=C(Cc1ccc2c(c1)OCO2)N1CCC(O)(c2cccc(F)c2)CC1	0	-6	6	6.8*	-1	-2
CCOc1ccc(NS(=O)(=O)c2ccc3c(c2)n(C)c(=O)n3C)cc1	0	0	-7	15*	-1	-11
CN1CCN(c2ccnc3c(-c4ccc(CO)cc4)cnn23)CC1	0	-58	-5	1	·	·
Cc1c(C)n(C(=O)CN2CCN(c3ccccn3)CC2)c2ccccc12	0	0	18	-1	·	·
CC(C)N(CCNc1nc(NCc2cccnc2)nc2nc[nH]c12)C(C)C	0	4	-4	6.2*	0	-2
CCOc1ccc(-n2c(CNC(=O)c3ccc(S(=O)(=O)N(C)C)cc3)nnc2SCC(=O)Nc2nc3ccccc3s2)cc1	0	4	3	1	·	·
O=C(N/C(=C/c1ccccc1)C(=O)N1CCCCCCC1)c1ccccc1	0	4	6	0	·	·
CCC(C)(C)C1CCC(NC(=O)C(=O)Nc2ccccc2)CC1 (stereo unspecified)	0	-14	8	6.3*	0	-5
CCc1cc(CC)c2c(=O)c3ccccc3sc2c1	0	3	8	-1	·	·
CCOc1ccc(-n2c(=S)sc3c(=O)n(-c4ccccc4)c(SCC(=O)N(CC)CC)nc32)cc1	0	8	-4	2	·	·
O=C(CC(c1ccccc1)c1ccccc1)Nc1ncccn1	0	-6	1	-1	·	·
O=C(Nc1ccc2c(c1)-c1cc(NC(=O)c3cccc(C(F)(F)F)c3)ccc1S2(=O)=O)c1cccc(C(F)(F)F)c1	0	1	8	-1	·	·
CC(=O)Nc1ccc(C2=N/C(=C/c3ccc4c(c3)OCO4)C(=O)O2)cc1	0	2	14	1	·	·
O=C(Nc1cccc(Cl)c1)c1cc2c(=O)oc3ccccc3c2s1	0	5	11	-2	·	·
OCc1ccccc1NC(=S)Nc1cccnc1	0	0	12	5.8*	-1	-10
O=C(NCc1cccc(C(F)(F)F)c1)C1CCN(c2ccc(NC3CCN(Cc4ccccc4)CC3)nn2)CC1	0	38*	15	5.6*	-1	-10
O=[N+]([O-])c1ccc(Sc2n[nH]c(-c3ccncc3)n2)nc1	0	5	5	0	·	·
O=Cc1ccc(-c2nccnc2NS(=O)(=O)c2cccc(Cl)c2)cc1	0	9	8	5.0*	0	-6
COc1ccc(S(=O)(=O)Nc2ccc(C)cc2C)c2cccnc12	0	1	-12	2	·	·

Screening results as filed in PubChem BioAssay.
